The whole screen tested about 69,000 compounds, of which about 8,600 (12%) showed an effect of 50% or more. For the sample, strong results were picked, then their nearest neighbours and some compounds at random.

The assay has as its system Plasmodium berghei. The experiment in a line: Screen against P. berghei liver stage (PbLuc), transformed with Luciferase, at 10uM. Type of assay: functional, HepG2. To be noted: tested at 10 uM.
`Cc1ccoc1C(=O)N1C[C@@H](N2CCN(C)CC2)[C@H]2OCCC[C@H]21`: the INHIBITION is -26.5%.
Consider `CN1CCN(C2COC3(CCN(CC4CC4)CC3)C2)CC1` (stereo not given), for which the INHIBITION amounted to -30.1%.
Regarding `Cn1cc(CN2CCCN(C(=O)c3ccccn3)CC2)cn1`, the INHIBITION is recorded as -13.35%.
As for `CC(=O)c1ccc(OCC(C)O)cc1O` (stereo not given), the INHIBITION is listed as 47.1%.
Regarding `CC(c1nc(C2CC2)no1)N(C)Cc1ccc2c(c1)OCCO2` (stereo not given), the INHIBITION worked out at 12.3%.
As to `Cc1nc(C(Cc2ccsc2)NC(=O)CCN2CCOCC2)sc1C` (stereo not given), the INHIBITION amounted to -11.95%.
For `CC(=O)N1CCC(c2nnc3ccc(C(=O)NCC(C)C)cn23)C1` (stereo not given) the value was 51.2%; for `Cn1c(Cn2ccnc2)nnc1C1CCN(C(=O)c2ccccn2)CC1`, 5.41%.
Regarding `CCS(=O)(=O)CC(=O)NCC1(c2c(F)cccc2F)CCCC1`, the INHIBITION is listed as 57.4%.
Consider `CC(C)c1nnc(CN2CCCC(c3cc(C(N)=O)[nH]n3)C2)o1` (stereo not given), for which the INHIBITION was 33.7%.
Turning to `Cc1ccc(NC(=O)Nc2c(O)c3ccccc3oc2=O)cc1C`, the INHIBITION was -43.7%.
For the molecule `O=C(CC1CC1)N1C[C@H]2CCN[C@H]2C1`, the INHIBITION was found to be 24.6%.
For `Cc1nonc1OCCNC(=O)COc1ccc(F)cc1F` the value was 7.92%; for `NC(=O)C1=NC2=NS(=O)(=O)c3ccccc3N2N1Cc1ccc(Cl)cc1`, 59.7%; for `CC(=O)N1CCC1c1cc(N2CC(O)C2)nc(C)n1` (stereo not given), 3.8%.
For the molecule `CC(C)c1nc(CN(C)C(=O)C(O)c2ccc(Cl)cc2)cs1` (stereo not given), the INHIBITION stood at -15.6%.
Take `Cc1nnc([C@@]23CCO[C@@H]2CCN(Cc2nccs2)C3)o1`: the INHIBITION stood at 37.6%.
For the molecule `CCC(=O)N1CCN(C(=O)CCn2cc(Cl)cn2)[C@H]2CS(=O)(=O)C[C@H]21`, the INHIBITION was 35.8%.
For the molecule `CC(C)NC(=O)c1nc(Cn2c(C(F)(F)F)nc3ccccc32)no1`, the INHIBITION is given as 43.9%.
On to `O=C(c1cnccn1)N1CCc2onc(Cn3cccn3)c2C1`, for which the INHIBITION is recorded as 9.63%.
For `Cc1nc(NS(=O)(=O)c2ccc(F)c(Br)c2)no1`, the INHIBITION worked out at 10.6%.
As for `O=C1CC(NCc2ccccn2)CN1CCc1ccc(F)cc1` (stereo not given), the INHIBITION is 17.8%.
Take `Cc1nc(C2(O)CCCNCC2)sc1CCOc1ccc(Cl)cc1` (stereo not given): the INHIBITION is on record as 73.9%.
Turning to `FC(F)(F)c1csc(N2CCN(Cc3ccccn3)CC2)n1`, the INHIBITION is reported as 1.56%.
As to `Cc1ccc(C(=O)N2CCC3(CC2)C(=O)NCCN3C)cc1O`, the INHIBITION is 4.64%.
Turning to `COCCN1CCOCC12CCN(C(=O)c1ccoc1)CC2`, the INHIBITION turned out to be 21.8%.
For `Cc1ccc(NC2CCCN(CCc3ccccc3)C2)nn1` (stereo not given) the value was -28%; for `Cc1nc(N2CCCC2)nc2c1CCN(Cc1ccsc1)CC2`, 4.1%; for `CCS(=O)(=O)N1C[C@@H]2CN(Cc3cccs3)CCO[C@@H]2C1`, 90.7%.
As for `COCC(=O)N1CCC[C@]2(C(=O)N(C)C)CN(c3ccccn3)C[C@@H]2C1`, the INHIBITION is -4.56%.

(Values after ChEMBL document CHEMBL4513216, “Probing the Open Global Health Chemical Diversity Library for Multistage-Active Starting Points for Next-Generation Antimalarials” (ACS Infect Dis, 2020).)
